Test results as given in PubChem BioAssay (EPA / NIEHS).
Results filed as inconclusive are left out. Active and inactive are the calls of the source. How the source made its calls, unless noted: active means hit-call score of the fitted dose curve at least 0.9, where 1 is the maximum; inactive means score below 0.9.

Assays:
[1] = ATG_NFI_CIS: Attagene CIS-FACTORIAL HepG2 Assay for human Nuclear Factor I (NFI) (AID 2282989); settings: HepG2 cis-regulatory reporter, NFI response element transcription; actives raise or lower the signal
In short: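 HepG2 cells transiently transfected with cis-element-driven multiplexed reporter transcription units, dosed for 24 h. Reporter mRNA quantified by RT-PCR, fluorescent labelling, HpaI digestion and capillary electrophoresis; bidirectional fit versus DMSO baseline.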

[2] = molecular target: Myc proto-oncogene protein (Homo sapiens) (UniProt P01106); assay: ATG_Myc_CIS: Attagene CIS-FACTORIAL HepG2 Assay for human Myelocytomatosis (Myc) Proto-Oncogene Transcription Factor (AID 2282990); settings: HepG2, Attagene cis-reporter transcription factor activity; actives raise or lower the signal
Myc proto-oncogene protein (Homo sapiens), sequence (P01106 whole entry, looked up): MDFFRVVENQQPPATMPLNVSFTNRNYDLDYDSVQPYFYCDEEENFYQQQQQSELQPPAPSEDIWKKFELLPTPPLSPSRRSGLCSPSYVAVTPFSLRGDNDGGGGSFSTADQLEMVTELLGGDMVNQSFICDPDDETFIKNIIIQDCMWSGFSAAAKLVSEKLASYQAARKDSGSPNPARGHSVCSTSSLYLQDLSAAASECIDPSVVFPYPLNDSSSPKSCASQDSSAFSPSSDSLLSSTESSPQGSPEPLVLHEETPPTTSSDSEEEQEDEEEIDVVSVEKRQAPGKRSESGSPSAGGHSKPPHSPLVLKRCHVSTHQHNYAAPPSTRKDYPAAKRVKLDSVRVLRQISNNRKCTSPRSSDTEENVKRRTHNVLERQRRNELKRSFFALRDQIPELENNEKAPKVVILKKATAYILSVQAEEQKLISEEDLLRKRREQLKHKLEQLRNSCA
In short: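 Multiplexed cis-reporter transcription in HepG2 cells after 24 h chemical treatment. Reporter mRNA measured by RT-PCR and capillary electrophoresis fluorescence; activity fitted bidirectionally against DMSO control.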

[3] = ATG_NRF2_ARE_CIS: Attagene CIS-FACTORIAL HepG2 Assay for human Nuclear Factor Erythroid 2 Related Factor 2 (NFR2) response to Antioxidant Response Elements (ARE) (AID 2282992); settings: HepG2 Attagene ARE/NRF2 reporter, transcription factor activity; actives raise or lower the signal
In short: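 Endogenous transcription factor activity read out as reporter transcript levels (RT-PCR plus capillary electrophoresis, fluorescence) in transiently transfected HepG2 cells. Measured at 24 h after dosing; gain or loss of signal fitted versus DMSO.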

[4] = ATG_Oct_MLP_CIS: Attagene CIS-FACTORIAL HepG2 Assay for human Octamer-Binding Transcription Factor (Oct) (AID 2282993); settings: HepG2 Attagene cis-factorial Oct reporter, mRNA; actives raise or lower the signal
In short: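 HepG2 cells transiently transfected with cis-promoter-driven multiplexed reporter transcription units, dosed for 24 h. Reporter mRNA quantified by RT-PCR, fluorescent labelling, HpaI digestion and capillary electrophoresis; bidirectional fits versus DMSO baseline.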

[5] = molecular target: Cellular tumor antigen p53 (Homo sapiens) (UniProt P04637); assay: ATG_p53_CIS: Attagene CIS-FACTORIAL HepG2 Assay for human p53 Transcription Factor (AID 2282994); settings: HepG2 p53 cis-element reporter, Attagene mRNA; actives raise or lower the signal
Cellular tumor antigen p53 (Homo sapiens), sequence (P04637 whole entry, looked up): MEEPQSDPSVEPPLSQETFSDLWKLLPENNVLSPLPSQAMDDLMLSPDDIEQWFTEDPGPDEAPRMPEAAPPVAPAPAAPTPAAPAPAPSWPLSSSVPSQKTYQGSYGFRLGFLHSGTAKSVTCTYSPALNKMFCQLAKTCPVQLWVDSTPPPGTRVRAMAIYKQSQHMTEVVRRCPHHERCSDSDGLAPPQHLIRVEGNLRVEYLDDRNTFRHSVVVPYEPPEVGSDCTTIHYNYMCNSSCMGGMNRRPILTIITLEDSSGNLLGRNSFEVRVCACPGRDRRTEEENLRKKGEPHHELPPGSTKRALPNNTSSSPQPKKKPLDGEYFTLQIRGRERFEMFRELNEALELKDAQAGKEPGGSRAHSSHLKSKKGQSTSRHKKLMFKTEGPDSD
In short: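 Endogenous p53 activity read in transiently transfected HepG2 from a cis-element-driven reporter transcript after 24 h exposure. RNA reverse-transcribed, PCR-amplified, fluorescently labelled and sized by capillary electrophoresis; gain or loss fitted against DMSO baseline.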

[6] = molecular target: human Peroxisome Proliferator-activated Receptor alpha (PPARa), PPARA (gene 5465) (UniProt Q07869); assay: ATG_PPARa_TRANS: Attagene TRANS-FACTORIAL HepG2 Assay for human Peroxisome Proliferator-activated Receptor alpha (PPARa) (AID 2283001; active means hit-call score of the fitted dose curve at least 0.9, where 1 is the maximum)
human Peroxisome Proliferator-activated Receptor alpha (PPARa), PPARA (gene 5465), sequence (Q07869 whole entry, looked up, the tested form may be a part): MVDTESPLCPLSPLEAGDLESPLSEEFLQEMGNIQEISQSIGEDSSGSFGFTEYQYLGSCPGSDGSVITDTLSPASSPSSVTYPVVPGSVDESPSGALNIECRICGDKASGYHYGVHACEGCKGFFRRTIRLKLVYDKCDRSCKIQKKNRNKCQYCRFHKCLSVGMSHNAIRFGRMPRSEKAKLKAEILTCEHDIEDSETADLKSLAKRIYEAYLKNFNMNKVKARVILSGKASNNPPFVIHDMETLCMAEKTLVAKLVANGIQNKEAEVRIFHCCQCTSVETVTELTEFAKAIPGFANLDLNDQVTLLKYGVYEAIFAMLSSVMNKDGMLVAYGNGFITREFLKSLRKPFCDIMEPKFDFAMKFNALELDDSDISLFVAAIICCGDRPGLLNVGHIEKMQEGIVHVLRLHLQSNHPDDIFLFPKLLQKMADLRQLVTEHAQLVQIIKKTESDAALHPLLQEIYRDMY
In short: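 Exposure: 24 h, transiently transfected HepG2 cells. Endpoint: GAL4-UAS reporter mRNA, RT-PCR with capillary electrophoresis fluorescence. Baseline: DMSO; increases fitted.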

[7] = molecular target: Retinoic acid receptor alpha (Homo sapiens) (UniProt P10276); assay: ATG_RARa_TRANS: Attagene TRANS-FACTORIAL HepG2 Assay for human Retinoic Acid Receptor alpha (RARa) (AID 2283005; active means hit-call score of the fitted dose curve at least 0.9, where 1 is the maximum)
Retinoic acid receptor alpha (Homo sapiens), sequence (P10276 whole entry, looked up, the tested form may be a part): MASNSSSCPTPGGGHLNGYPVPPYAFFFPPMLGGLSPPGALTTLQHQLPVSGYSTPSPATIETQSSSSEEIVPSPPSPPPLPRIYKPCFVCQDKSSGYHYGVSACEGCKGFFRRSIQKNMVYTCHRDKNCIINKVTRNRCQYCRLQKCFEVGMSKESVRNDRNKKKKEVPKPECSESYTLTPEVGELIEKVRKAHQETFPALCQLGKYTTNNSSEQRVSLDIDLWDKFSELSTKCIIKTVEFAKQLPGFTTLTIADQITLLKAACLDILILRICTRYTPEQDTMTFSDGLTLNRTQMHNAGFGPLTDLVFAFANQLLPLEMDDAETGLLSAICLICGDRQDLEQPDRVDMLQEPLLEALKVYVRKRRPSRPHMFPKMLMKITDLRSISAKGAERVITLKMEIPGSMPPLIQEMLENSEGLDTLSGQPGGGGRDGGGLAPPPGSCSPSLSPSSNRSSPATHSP
In short: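 HepG2 cells transiently transfected with multiple reporter units expressing chimeric RARα-GAL4 fusion, with GAL4-UAS-driven reporters. After 24 h compound exposure, reporter mRNA induction quantified by RT-PCR and capillary electrophoresis with fluorescent labeling; gain-of-signal fitted relative to DMSO control.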

[8] = molecular target: Peroxisome proliferator-activated receptor gamma (Homo sapiens) (UniProt P37231); assay: ATG_PPARg_TRANS: Attagene TRANS-FACTORIAL HepG2 Assay for human Peroxisome Proliferator-activated Receptor-gamma (PPARg) (AID 2283007; active means hit-call score of the fitted dose curve at least 0.9, where 1 is the maximum)
Peroxisome proliferator-activated receptor gamma (Homo sapiens), sequence (P37231 whole entry, looked up, the tested form may be a part): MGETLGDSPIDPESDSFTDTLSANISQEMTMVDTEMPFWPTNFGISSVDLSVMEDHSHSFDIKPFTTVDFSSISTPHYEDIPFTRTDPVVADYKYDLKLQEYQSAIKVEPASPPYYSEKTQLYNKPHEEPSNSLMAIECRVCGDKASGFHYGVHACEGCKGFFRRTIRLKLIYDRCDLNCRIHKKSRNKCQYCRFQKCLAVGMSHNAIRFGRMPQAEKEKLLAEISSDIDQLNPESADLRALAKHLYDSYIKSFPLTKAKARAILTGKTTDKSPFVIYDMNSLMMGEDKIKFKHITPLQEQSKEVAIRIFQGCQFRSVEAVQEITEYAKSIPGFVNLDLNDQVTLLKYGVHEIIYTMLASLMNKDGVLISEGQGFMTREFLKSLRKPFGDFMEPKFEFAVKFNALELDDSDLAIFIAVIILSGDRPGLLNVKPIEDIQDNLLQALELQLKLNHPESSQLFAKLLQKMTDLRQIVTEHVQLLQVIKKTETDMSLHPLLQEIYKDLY
In short: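 Liver-derived HepG2 cells expressing an exogenous NR-Gal4 chimera alongside GAL4-UAS reporter genes; 24 h exposure. Fluorescence of reporter RT-PCR products, separated by capillary electrophoresis, gives mRNA induction relative to DMSO.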

[9] = molecular target: Nuclear receptor subfamily 1 group I member 2 (Homo sapiens) (UniProt O75469); assay: ATG_PXR_TRANS: Attagene TRANS-FACTORIAL HepG2 Assay for human Pregnane X Receptor (PXR) (AID 2283008; active means hit-call score of the fitted dose curve at least 0.9, where 1 is the maximum)
Nuclear receptor subfamily 1 group I member 2 (Homo sapiens), sequence (O75469 whole entry, looked up, the tested form may be a part): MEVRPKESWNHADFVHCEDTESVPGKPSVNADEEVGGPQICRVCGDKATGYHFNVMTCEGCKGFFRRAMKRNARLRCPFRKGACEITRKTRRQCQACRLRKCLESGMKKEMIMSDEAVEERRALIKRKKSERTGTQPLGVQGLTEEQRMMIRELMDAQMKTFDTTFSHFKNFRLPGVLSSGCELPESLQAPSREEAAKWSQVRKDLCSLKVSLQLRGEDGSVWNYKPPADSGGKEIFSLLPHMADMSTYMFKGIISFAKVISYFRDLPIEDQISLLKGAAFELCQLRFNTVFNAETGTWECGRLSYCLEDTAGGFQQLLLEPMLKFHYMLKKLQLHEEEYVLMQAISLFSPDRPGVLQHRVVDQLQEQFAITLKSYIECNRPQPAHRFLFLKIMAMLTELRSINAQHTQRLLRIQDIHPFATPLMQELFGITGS
In short: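 Transactivation by exogenous PXR–GAL4 fusion measured as reporter transcript induction after 24 h compound treatment of transfected human HepG2 cells. Read-out via RT-PCR and capillary electrophoresis of labelled fragments, fitted upward relative to DMSO.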

[10] = molecular target: human RAR-related Orphan Receptor beta (RORb), RORB (gene 6096) (UniProt Q92753); assay: ATG_RORb_TRANS: Attagene TRANS-FACTORIAL HepG2 Assay for human RAR-related Orphan Receptor beta (RORb) (AID 2283010; active means hit-call score of the fitted dose curve at least 0.9, where 1 is the maximum)
human RAR-related Orphan Receptor beta (RORb), RORB (gene 6096), sequence (Q92753 whole entry, looked up, the tested form may be a part): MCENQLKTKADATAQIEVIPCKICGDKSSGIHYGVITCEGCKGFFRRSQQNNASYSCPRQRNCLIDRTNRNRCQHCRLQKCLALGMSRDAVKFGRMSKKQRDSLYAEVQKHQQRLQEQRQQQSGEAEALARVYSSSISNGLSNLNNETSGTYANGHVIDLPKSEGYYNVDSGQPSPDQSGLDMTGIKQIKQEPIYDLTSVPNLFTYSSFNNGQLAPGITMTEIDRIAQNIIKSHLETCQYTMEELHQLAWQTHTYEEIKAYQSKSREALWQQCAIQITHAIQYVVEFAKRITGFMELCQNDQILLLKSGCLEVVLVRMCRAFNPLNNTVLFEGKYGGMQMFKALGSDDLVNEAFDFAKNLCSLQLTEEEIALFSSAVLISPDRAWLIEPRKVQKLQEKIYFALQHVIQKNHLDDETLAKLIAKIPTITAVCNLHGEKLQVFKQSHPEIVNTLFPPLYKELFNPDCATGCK
In short: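 Multiplexed transcription-factor reporter assay: HepG2 cells transiently carrying NR-Gal4/GAL4-UAS constructs, 24 h treatment, mRNA quantified by RT-PCR plus capillary electrophoresis fluorescence; activity scored as induction over DMSO.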

[11] = ATG_NF_kB_CIS: Attagene CIS-FACTORIAL HepG2 Assay for human Nuclear Factor Kappa B (NF-kB) (AID 2282991); settings: HepG2 Attagene cis-factorial NF-kB reporter mRNA; actives raise or lower the signal
In short: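 After 24 h compound incubation, transfected HepG2 cells yield total RNA; reporter cDNA is PCR-amplified, end-labelled with 6-FAM, HpaI-digested and analysed on a genetic analyser. Endogenous factor activity, DMSO-referenced bidirectional fit.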

[12] = molecular target: human Retinoic Acid Receptor beta (RARb), RARB (gene 5915) (UniProt P10826); assay: ATG_RARb_TRANS: Attagene TRANS-FACTORIAL HepG2 Assay for human Retinoic Acid Receptor beta (AID 2283004; active means hit-call score of the fitted dose curve at least 0.9, where 1 is the maximum)
human Retinoic Acid Receptor beta (RARb), RARB (gene 5915), sequence (P10826 whole entry, looked up, the tested form may be a part): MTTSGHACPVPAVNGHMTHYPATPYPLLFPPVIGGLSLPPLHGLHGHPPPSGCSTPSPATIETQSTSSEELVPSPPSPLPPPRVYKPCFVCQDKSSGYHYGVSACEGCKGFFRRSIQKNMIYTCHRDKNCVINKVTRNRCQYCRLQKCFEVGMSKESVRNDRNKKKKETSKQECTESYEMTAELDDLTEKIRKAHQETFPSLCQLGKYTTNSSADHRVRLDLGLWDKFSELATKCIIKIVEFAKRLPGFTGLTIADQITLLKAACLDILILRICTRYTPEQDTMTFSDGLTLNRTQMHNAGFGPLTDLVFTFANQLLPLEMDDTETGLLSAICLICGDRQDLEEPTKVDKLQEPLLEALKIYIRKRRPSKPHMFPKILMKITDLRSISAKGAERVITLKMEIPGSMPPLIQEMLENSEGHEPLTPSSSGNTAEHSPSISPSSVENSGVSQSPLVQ
In short: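 Induction of reporter mRNA from a chimeric RARb-Gal4 construct was measured by RT-PCR, FAM labelling, HpaI digestion and capillary electrophoresis. Measurements followed 24 h compound treatment of transiently transfected human HepG2 liver cells, with DMSO as baseline.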

[13] = BSK_3C_TissueFactor: BioMAP Diversity Plus: 3C Assay for Tissue Factor Biomarker Activity (AID 2282997); settings: BioMAP 3C HUVEC, tissue factor biomarker readout; actives raise or lower the signal
In short: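 Tissue factor on primary human umbilical vein endothelium was read by ELISA 24 h after dosing, gain or loss relative to DMSO. Cytotoxicity ran alongside via SRB (0.1%, TCA-fixed, 560 nm).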

[14] = BSK_3C_uPAR: BioMAP Diversity Plus: 3C Assay for Urokinase-type plasminogen activator receptor (uPAR) Biomarker Activity (AID 2282998); settings: BioMAP 3C HUVEC, uPAR biomarker ELISA; actives raise or lower the signal
In short: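 Human umbilical vein endothelial primary cells were exposed to test chemical for 24 h. Cell-surface uPAR was then quantified by ELISA, and responses were fitted bidirectionally against DMSO as negative control and baseline.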

[15] = BSK_3C_VCAM1: BioMAP Diversity Plus: 3C Assay for Vascular cell adhesion molecule 1 (VCAM1) Biomarker Activity (AID 2282999); settings: BioMAP 3C HUVEC, VCAM1 ELISA, cytokine-stimulated; actives raise or lower the signal
In short: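 Vascular primary endothelium (human umbilical vein) was exposed to chemicals and assayed 24 h later. VCAM-1 levels came from ELISA, with DMSO serving as baseline for bidirectional fitting.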

[16] = BSK_4H_Eotaxin3: BioMAP Diversity Plus: 4H Assay for Eotaxin 3 Biomarker Activity (AID 2283000); settings: primary human endothelial cells (HUVEC); actives raise or lower the signal
In short: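 Human umbilical vein endothelial cells (BSK_4H system) dosed with test chemical; Eotaxin-3 (CCL26) measured by ELISA 24 h after dosing. Bidirectional curve fitting relative to DMSO negative control as baseline.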

[17] = molecular target: human Peroxisome Proliferator-activated Receptor delta (PPARd), PPARD (gene 5467) (UniProt Q03181); assay: ATG_PPARd_TRANS: Attagene TRANS-FACTORIAL HepG2 Assay for human Peroxisome Proliferator-activated Receptor delta (PPARd) (AID 2283002; active means hit-call score of the fitted dose curve at least 0.9, where 1 is the maximum)
human Peroxisome Proliferator-activated Receptor delta (PPARd), PPARD (gene 5467), sequence (Q03181 whole entry, looked up, the tested form may be a part): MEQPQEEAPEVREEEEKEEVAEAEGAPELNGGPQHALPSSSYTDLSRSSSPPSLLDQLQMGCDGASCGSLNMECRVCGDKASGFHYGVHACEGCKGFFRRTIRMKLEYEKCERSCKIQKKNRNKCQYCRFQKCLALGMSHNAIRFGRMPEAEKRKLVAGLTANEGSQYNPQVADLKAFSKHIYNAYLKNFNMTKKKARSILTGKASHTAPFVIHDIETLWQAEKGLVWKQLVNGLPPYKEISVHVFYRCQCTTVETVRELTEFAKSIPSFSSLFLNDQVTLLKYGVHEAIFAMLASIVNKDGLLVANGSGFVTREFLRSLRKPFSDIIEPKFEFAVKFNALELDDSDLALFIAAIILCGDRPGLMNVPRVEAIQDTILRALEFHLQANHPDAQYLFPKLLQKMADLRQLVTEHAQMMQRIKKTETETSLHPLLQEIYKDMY
In short: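 Multiplexed trans-activation format: HepG2 liver cells expressing exogenous NR-Gal4 chimeras and GAL4-UAS reporters were exposed for 24 h. Reporter mRNA was detected by RT-PCR with capillary electrophoresis fluorescence; activity fitted as gain of signal relative to DMSO.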

[18] = read-out: Intercellular Adhesion Molecule 1 (ICAM1), ICAM1 (gene 3383); assay: BSK_3C_ICAM1: BioMAP Diversity Plus: 3C Assay for Intercellular Adhesion Molecule 1 (ICAM1) Biomarker Activity (AID 2283003); settings: primary human endothelial cells (HUVEC); actives raise or lower the signal
In short: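 Using DMSO as baseline, bidirectional curve fitting was applied to ICAM-1 ELISA signals from HUVEC in the 3C system, measured 24 h after compound addition.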

Measured: AC50

CC(C)NCC(O)COc1ccc(CC(N)=O)cc1 (stereo not given)
inactive: [1] | [2] | [4] | [5] | [6] | [7] | [8] | [9] | [10]
active: [3] 61.5 µM

CCNCCO
inactive: [1] | [2] | [11] | [3] | [4] | [12] | [8]

C=C(C)C(=O)OCCOCCOCCOCCOC(=O)C(=C)C
active: [3] 69.7 µM
not listed: [7] | [8] | [9] | [10] | [11] | [12]
inactive: all other assays above

C=C(C)C(=O)OCCOC1CC2CC1C1C=CCC21 (stereo not given)
active: [3] 177 µM
inactive: [1] | [2] | [4] | [5] | [6] | [17] | [8] | [9]

O=C1OC(=O)c2c(Cl)c(Cl)c(Cl)c(Cl)c21
inactive: [1] | [2] | [3] | [4] | [5] | [6] | [17] | [12] | [10]

Cc1occc(=O)c1OC(=O)C(C)C
inactive: [1] | [2] | [3] | [4] | [5] | [6] | [17] | [10]

CC=CC=CCOC(=O)C(C)C
active: [3] 27.1 µM | [8] 11.1 µM
inactive: [1] | [2] | [4] | [5] | [6] | [9]

CCCCCC(=O)CC
inactive: [1] | [2] | [3] | [4] | [5] | [6] | [17] | [8]

c1ccc(CCc2ccccc2)cc1
active: [3] 149 µM | [13] 14.5 µM | [14] 36.7 µM | [15] 29.8 µM | [16] 30.7 µM | [18] 30.9 µM | [9] 31.6 µM
inactive: [1] | [2] | [4] | [5] | [6] | [17] | [8]
